Experimental data taken from PubChem BioAssay (NCI).
Compounds without any hit were thinned out: in the full panel of roughly 83,000, 20% have a hit.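 A percent growth of 40 corresponds to 60% growth inhibition; 0 means no net growth; -100 means all cells died. Active threshold: below 10.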 Unmarked numbers belong to inactive results. Activity calls are given as the source filed them.

Columns and labels:
Experiment in all cases: NCI-60 one-dose screen, 48 h (100 = growth as untreated, 0 = no growth, -100 = all killed)
Conditions in all cases: 10 µM unless noted
T-47D breast = system: T-47D breast
BT-549 breast = system: BT-549 breast
MDA-MB-435 melanoma = system: MDA-MB-435 melanoma
SW-620 colon = system: SW-620 colon
MCF7 breast = system: MCF7 breast
HCT-116 colon = system: HCT-116 colon
HCC-2998 colon = system: HCC-2998 colon
KM12 colon = system: KM12 colon

Structure (SMILES) | growth (T-47D breast) | growth (BT-549 breast) | growth (MDA-MB-435 melanoma) | growth (SW-620 colon) | growth (MCF7 breast) | growth (HCT-116 colon) | growth (HCC-2998 colon) | growth (KM12 colon)
COc1cc(/C=N/n2cnc3oc(-c4ccccc4)cc3c2=N)cc(CN2CCOCC2)c1O | 81.6% | 109% | 60.8% | 86.1% | 73.8% | 29.8% | 101% | 41.1%
O=C(CSc1ccc(-c2nc3ccccc3[nH]2)cn1)N1CCN(c2ccccc2F)CC1 | 16.7% | 27.8% | 53.9% | 106% | 55.7% | 68.1% | 96.5% | 68.8%
O=C(NNc1nc2cc(F)cc(F)c2n2cccc12)c1ncccn1 | 3.06% (active) | 20.6% | 24.6% | 21.6% | 9.91% (active) | 20.1% | 51.9% | 22.3%
C#C[C@]1(O)CC[C@H]2[C@@H]3CC=C4c5sc(Nc6cc(Cl)ccn6)nc5CC[C@]4(C)[C@H]3CC[C@@]21C | 36.6% | 20% | -61.6% (active) | -1.44% (active) | -64% (active) | 14.4% | 39.8% | -0.602% (active)
COc1ccc(Cn2cc3c(c2-c2cc(OC)c(OC)c(OC)c2)CCCc2cnoc2-3)cc1 | 39.1% | 63.3% | -48.2% (active) | 25.6% | 11.5% | 19% | 32.4% | 29%
Cn1cc(-c2nn3cc(-c4ccncc4)nc3s2)c2cc(Cl)ccc21 | 31.3% | 46% | 14.5% | 18.8% | 17% | -52.9% (active) | 36.3% | 56.5%
CS(=O)(=O)c1ccc2c(c1)c1c(n2C(=O)c2ccc(Cl)cc2)CCCC1 | 18.1% | 33% | -24.3% (active) | 13.6% | 17.8% | 27.6% | 59.9% | 29.8%
O=C(NCCCNc1cc(-c2cn(-c3ccccc3)nc2-c2cccc(O)c2)ccn1)Nc1cccc(C(F)(F)F)c1 | 39.2% | 68.8% | 31.7% | 12.4% | 23.7% | 23.1% | -34.7% (active) | 10.7%
CCOC(=O)c1c(NCC(=O)Nc2ccc(Br)cc2)sc2c1CCCC2 | 30.9% | 23.9% | 42.9% | 8.98% (active) | 11.9% | 7.99% (active) | – | 70.2%
COc1ccc(/C=N/Nc2nc(N/N=C/c3ccc(OC)cc3O)nc(N3CCOCC3)n2)c(O)c1 | 42.4% | 90.3% | 81% | 36.3% | 51.7% | 34.4% | 81.1% | 51.4%
Cc1ccc(-n2cc(/C=C/C(=O)c3ccc(S(C)(=O)=O)cc3)c(-c3ccc(S(C)(=O)=O)cc3)n2)cc1 | 105% | 91.5% | 31.4% | 64.9% | 64.8% | 53.4% | 107% | 59.5%
C=C(C)C(=O)O[C@H]1C[C@@]2(C)OC(=CC2=O)/C(CO)=C\[C@H]2OC(=O)C(=C)[C@H]12 | -5.88% (active) | -7.7% (active) | -71% (active) | -61.3% (active) | -7.53% (active) | -53.7% (active) | – | -8.61% (active)
COc1ccc(-c2nn(-c3ccccc3)cc2/C=C/C(=O)c2ccc(NC(=O)CCCCCCC(=O)NO)cc2)cc1 | 103% | 105% | 104% | 111% | 94.2% | 95.5% | 108% | 95.9%
CCOC(=O)/C(F)=C/C1CC1CCc1cccc(C(F)(F)F)c1 (configuration not stated) | 108% | 113% | 103% | 102% | 95% | 110% | 109% | 99.1%
COc1ccc([C@H]2[C@H](O)C(=O)N2c2cc(OC)c(OC)c(OC)c2)cc1 | 70.2% | -2.44% (active) | -12.9% (active) | 20.3% | 12.4% | 0.54% (active) | 16.3% | 18.8%
C/C(=N\NC(=S)Nc1ccc(Br)cc1)c1cc2ccccc2oc1=O | 43.1% | 8.5% (active) | 11.4% | 27.7% | 6.49% (active) | 16.3% | 29.8% | 0.612% (active)
CC1(COc2ccc3ncc(C#Cc4cncc(C(=O)Nc5cc(C(C)(C)C)on5)c4)n3n2)COC1 | 32.5% | 81.3% | 50% | 38.2% | 40.5% | 17.9% | 49.7% | 15%
COc1ccc(/C=C/C(=O)c2nnn(-c3ccc(C(=O)O)cc3)c2C)cc1OC | 96.8% | 95.7% | 101% | 110% | 86.3% | 91.6% | 106% | 101%
NC(=O)c1c(NC(=O)c2cccc(C(F)(F)F)c2F)sc2c1CCC(=O)C2 | 11.8% | 11.4% | 12.3% | 2.94% (active) | 6.11% (active) | 7.49% (active) | – | 7.39% (active)
O=C(Nc1ccc(Cl)cc1)Nc1nc2ccc([N+](=O)[O-])cc2s1 | -25.9% (active) | -38% (active) | -27.7% (active) | 0.202% (active) | -15.4% (active) | -35.1% (active) | -27.6% (active) | -13.2% (active)
COc1ccc([C@@H]2[C@@H](O)C(=O)N2c2cc(OC)c(OC)c(OC)c2)cc1Cl | 103% | -9.18% (active) | -8.49% (active) | 17.9% | 11.5% | 2.44% (active) | 8.34% (active) | 13.2%
CN(C)C(=O)c1ccccc1-n1cnc2ccccc2c1=O | 99.2% | 117% | 95% | 102% | 96.4% | 100% | 99.9% | 101%
CCOC(=O)c1nn(-c2ccc(C)cc2)c(=O)c2c(N)c(C#N)c(-c3ccc(OC)cc3)cc12 | 102% | 130% | 106% | 94.4% | 95.5% | 99.4% | – | 95.5%
NNC(=O)c1sc2nc(-c3cnccn3)cc(-c3cccs3)c2c1N | 86.4% | 101% | 100% | 110% | 84.6% | 99.3% | – | 92.6%
CC1OC(O[C@@H]2[C@H](O)C(CO)OC(O[C@H]3COC(O[C@H]4CC[C@]5(C)[C@H]6CC[C@]78OC[C@@]9(CC[C@](C)(C=O)C[C@H]97)C(=O)C[C@@]8(C)[C@]6(C)CC[C@H]5C4(C)C)[C@@H](O)[C@@H]3O)[C@H]2OC2OC[C@@H](O)[C@@H](O)[C@@H]2O)[C@@H](O)[C@@H](O)[C@H]1O (some centres not stated) | 81.3% | 104% | 105% | 104% | 87.7% | 89.1% | – | 97%
COc1cc(/C=N/Nc2ccnc3cc(Cl)ccc23)cc(OC)c1O | -56.5% (active) | 103% | -85.9% (active) | -30.4% (active) | -72.3% (active) | -68.7% (active) | – | -53.8% (active)
C=C1C(=O)O[C@@H]2C[C@@H](C)[C@H](OC)CC(=O)[C@](C)(OC(C)=O)C[C@H](OC(=O)/C(C)=C\C)[C@@H]12 | 46.9% | 83.7% | 82.8% | 15.6% | 56.5% | 5.78% (active) | – | 93.7%
CC(C)(C)n1nnnc1C(Nc1nccs1)c1cc2cccc3ccc4cccc1c4c32 (configuration not stated) | 73.6% | 100% | 96.2% | 98.8% | 76.3% | 91.7% | – | 101%
O=S(=O)(Nc1ccc(-n2cnc3cc(-c4ccc(O)cc4)ccc32)cc1)C1CC1 | 72.9% | 91.9% | 87.7% | 102% | 73.9% | 92.7% | – | 68.7%
